Source: PubChem BioAssay
Most compounds without a hit are left out; they make up all but 21% or so of the library.
Pf growth 96h – Primary qHTS for delayed death inhibitors of the malarial parasite plastid, 96 hour incubation | P. falciparum luciferase reporter growth, 96 h | Potency, µM (highest dose often 28.7 µM), without a hit: top-dose activity change, negative = inhibition, most hits filed as inhibitors | actives 6.9% (n = 320,000); note: potency is the fitted concentration of half-maximal effect; % is set by controls: 0 for no effect and ±100 for the full control effect
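Compounds incubated with erythrocytes infected by luciferase-expressing P. falciparum (2% hematocrit, 0.05% parasitemia final) for 96 hours, 37 C in 5% CO2. Growth inhibition scored as decreased luciferase luminescence.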
Pf growth 48h – Primary qHTS for delayed death inhibitors of the malarial parasite plastid, 48 hour incubation | P. falciparum luciferase growth in erythrocytes, 48 h | Potency, µM (top dose mostly 28.7 µM), for inactives: at the top dose activity change, negative = inhibition, most hits filed as inhibitors | actives 5.9% (n = 310,000) | AID 504832, 2011; note: potency is the fitted concentration of half-maximal effect; % is set by controls: 0 for no effect and ±100 for the full control effect
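Growth was read as firefly luciferase luminescence after a 48 h, 37 C, 5% CO2 exposure of compounds to reporter-bearing P. falciparum cultures (0.1% parasitemia, 2% hematocrit final) in Albumax-supplemented RPMI 1640.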
CHX counter – Cycloheximide Counterscreen for Small Molecule Inhibitors of Shiga Toxin | cell reporter, cycloheximide protein synthesis inhibition counterscreen | max response, % | actives 12% (n = 300,000); in the data active = max response mostly above about 13%, no sharp cut-off; inactive = mostly below about 14%; note: read at 38.3 µM for the half of the compounds with a filed dose; 0% is about no effect
Shiga toxin inh – A qHTS for Small Molecule Inhibitors of Shiga Toxin. Vero cells, Shiga toxin protein synthesis inhibition reporter. inhibition, % at 38.7 µM. actives 9.2% (n = 290,000); in the data active = inhibition mostly above about 28%, no sharp cut-off; inactive = mostly below about 43%; note: 0% is about no effect
HCV inhibitor – qHTS Assay for Inhibitors of Hepatitis C Virus (HCV). Huh7.5.1 HCVcc-Cre infection, luciferase reporter, 44 h. Potency, µM (series often up to 41.8 µM), inactives show at the top dose activity change, negative = inhibition, most hits filed as inhibitors. actives 3.4% (n = 340,000); note: potency is the fitted concentration of half-maximal effect; % is set by controls: 0 for no effect and ±100 for the full control effect
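Infectious HCV cell culture screen: compound-treated cells (1,000/well, pre-plated 4 h) are infected with HCVcc-Cre at roughly 0.5 moi and grown 44 h. Infection is quantified by luciferase signal after 15 min substrate incubation at room temperature.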
HCMV antiviral – qHTS Assay for inhibitors of the human cytomegalovirus (HCMV). HFF cells, HCMV-luciferase reporter, 72 h; active compounds read low. activity change, negative = inhibition, % at 57.5 µM. actives 4.5% (n = 410,000). AID 1259415, 2018; in the data active = activity change below about -60%; inconclusive = no clear call, values can overlap the other calls; inactive = above about -39%; note: % is set by controls: 0 for no effect and ±100 for the full control effect
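Steps: HFFs plated, 16 h 37C; compounds added; HCMV-luciferase added to MOI 1 PFU/cell; 72 h 37C; OneGlo reagent, 5 min room temperature; luminescence read, normalized to controls.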
An asterisk follows results filed as active; ? = inconclusive; / = no result shown; ! = not active in a repeat; [ ] = another dose, or the depositor's remark. Unless noted, calls come from the whole dose curve; as a rule, active = well fitted inhibition curve with a large enough effect; inconclusive = small, poorly fitted or top-dose-only effect, or another doubt; inactive = no such curve, though single readings can be large or run the other way.

SMILES | Pf growth 96h | Pf growth 48h | CHX counter | Shiga toxin inh | HCV inhibitor | HCMV antiviral
Cc1cc(C)cc(-n2ncc3c2CCCC3NC(=O)CN2CCCC2=O)c1 (stereo not given) | ? | 1% | 11 | 16 | 3% | -23
CCCCCC(=O)N1CCN(CCN=CC2=C(O)CC(c3ccc(OC)c(OC)c3)CC2=O)CC1 (stereo not given) | / | 9% | -1 | -1 | 4% | -11
O=C(COc1ccc2ccccc2c1CN1CCOCC1)N1CCc2ccccc21 | 10µM* | / | -3 | -20 | -16% | 1
CCc1ccc(NC(=O)c2sc(-n3nc(C)c(Cc4ccc(OC)cc4)c3C)nc2C)cc1 | / | / | / | / | / | 48
OCCC1CN(Cc2cccn2-c2ncccn2)CCN1CCc1ccccc1 (stereo not given) | 0% | -25% | -3 | -3 | -6% | 44
COc1ccccc1CNc1nccn(-c2ccccc2)c1=O | / | / | / | / | / | 55
CCN1C(=NCCCCO)N[C@@H](c2ccccc2)C(C(=O)OC)=C1C | 55% | -23% | -2 | -2 | / | /
CCOCCN1CCN(c2c(CC)c(C)nc3cc(-c4cc(OC)cc(OC)c4)nn23)CC1 | 9% | 1.5µM* | 0 | 14 | ? | -8
Cc1cc2cc(CN(Cc3ccc4c(c3)OCO4)C(=O)c3cnccn3)c3nnnn3c2cc1C | / | -5% | -8 | -14 | ? | -11
COCc1nnc(NS(=O)(=O)c2ccccc2)s1 | 1µM* | 4% | -1 | -4 | 0% | 10
O=C(Nc1ccccc1N1CCCC1)c1ccc2c(c1)OCO2 | 29% | 0% | 1 | 10 | ? | -22
O=c1c2c3c(sc2nc2n1CCCC2)CCC3 | 33% | 6% | 3 | -7 | -11% | -13
O=C(C1CCN(c2nnc(-n3cccc3)s2)CC1)N1CCN(Cc2ccc3c(c2)OCO3)CC1 | 1.5µM* | ? | 3 | -2 | ? | ?
COc1ccccc1C(=O)C1CCCN(C(=O)c2cnn(C(C)C)c2)C1 (stereo not given) | 2% | 1% | 7 | -2 | 13% | 0
O=C(O)/C=C/c1ccc(S(=O)(=O)Nc2ccc(C(=O)NCC(=O)O)cc2)cc1 | 15% | 46% | 1 | 16 | -3% | -11
CCCCNC(=O)c1cc(-c2ccc3c(c2)OCO3)on1 | -6% | 117% | 38* | 57* | 12% | 66
CC(=O)Nc1ccc(C(=O)Nc2nc(-c3ccccn3)cs2)cc1 | ? | ? | 19 | 40 | -11% | -9
O=C(O)Cc1sc(-c2ccccc2)nc1-c1ccccc1 | 20% | -4% | -3 | -9 | 8% | 5
Cc1c(Cl)cccc1N/C(SCC(=O)N1CCCCCC1)=C(/C#N)c1nc2ccccc2s1 | 1.5µM* | 2.1µM* | -2 | -2 | ? | -101*
CCS(=O)(=O)N1CCCC(C(=O)NCCOC)C1 (stereo not given) | / | / | / | / | / | 14
CN1CCN(C(=O)c2ccccc2-c2nc(-c3ccccc3)no2)CC1 | -9% | 22% | 22* | 62 | 7% | 61
COc1ccc(S(=O)(=O)NC2CCCC2)cc1C(N)=O | 18% | -5% | -3 | -7 | 1% | 10
CC(=O)N1CCN(c2ccc(NC(=O)c3cccc(Cl)c3)cc2)CC1 | 0% | 98% | 31* | 73* | -7% | 54
CSCCC(NS(=O)(=O)c1ccc(C)cc1)C(=O)NC1CCCCCC1 (stereo not given) | ? | 9.3µM* | / | / | -29% | -15
CCOC(=O)c1c(NC(=O)COC(=O)c2cc(OC)c(OC)cc2[N+](=O)[O-])sc(C)c1CC | -1% | -21% | 1 | -6 | -9% | 31
SMILES | Pf growth 96h | Pf growth 48h | CHX counter | Shiga toxin inh | HCV inhibitor | HCMV antiviral
O=c1c2c3c(sc2nc2n1CCCS2)CCCC3 | -26% | 57% | 42* | 52 | -20% | 65
CCOc1ccc(S(=O)(=O)NC(C)(C)C)cc1-c1nc2c(C(C)(C)C)nn(C)c2c(=O)[nH]1 | -97% | 4.7µM* | -2 | 2 | 7.1µM* | -37
COc1ccccc1/C=C/C(=C1/C(=O)N(c2ccccc2)N=C1C)c1ccc(C)cc1 | 12µM* | 16% | -2 | -9 | 3% | 2
CCCC/C(O)=C/c1nc2ccccc2[nH]c1=O | -5% | 8% | 9 | 19 | 3% | -79*
O=c1/c(=C\c2ccc3c(c2)OCO3)sc2n1CCCN=2 | -28% | 150% | 28* | 50* | -22% | 39
CCCCCCSc1cc(-c2nc3cc(C)ccn3c2NCCCC)ccc1OC | ? | 9.3µM* | / | / | ? | 62
C=CCOc1ccc2c(c1)C(=NO)c1cc(OCC=C)ccc1-2 | ? | / | 10 | 14 | ? | -19
Cn1nc(-c2ccc(N3CCCCC3)c(NC(=O)c3ccco3)c2)c2ccccc2c1=O | / | ? | 1 | -8 | 7.1µM*! | -29
CC1CC(C)(C)NC(=S)N1CC(=O)N1CCN(Cc2ccc3c(c2)OCO3)CC1 (stereo not given) | 2% | 0% | -1 | -13 | 3% | -40
CCN(CC)CCOc1ncnc2c1oc1ccccc12 | 2% | 25% | -4 | -6 | 5% | 31
Cc1cc(NC(=O)C2CCCCC2)nc2c1c(=O)oc1ccccc12 | 6.6µM* | 15% | 5 | -17 | ? | 5
Cc1ccc(OCCCC(=O)Nc2ccc(S(N)(=O)=O)cc2)cc1 | 15µM* | 6% | 21 | 24 | 2% | -6
Cc1ccccc1Nc1c(-c2ccncc2)nc2ccc(Cl)cn12 | -3% | ? | -7 | -21 | 14% | -61*!
COc1ccc(-c2ccc(C#N)c(OC(=O)c3c(Cl)cccc3Cl)n2)cc1 | -19% | ? | -5 | -3 | 5µM* | -25
CCOc1ccc(S(=O)(=O)NCc2ccncc2)cc1NC(=O)c1ccccc1F | 19% | 29% | -2 | -2 | ? | ?
COc1ccc2nc(C)cc(Nc3ccc(N4CCN(C)CC4)cc3)c2c1 | ? | 0%[0.00184 µM] | -3 | 14 | 10µM* | -102*
Cc1ccc(OCCn2nnc3ccccc32)cc1C | ? | 97% | 45* | 48* | -2% | 127
CCCn1c2ccccc2c2nnc(SCC(=O)OC)nc21 | 8% | -20% | -7 | -16 | 2% | -38
COc1cc(OC)c(Nc2nc3ccc(C(=O)c4ccccc4)cc3n3c(C)nnc23)cc1Cl | / | / | / | / | / | 5
Nc1c2c(nc3ccccc13)CCC2 | 32% | ? | -3 | 15 | -2% | 43
N#CC(C(=O)Nc1ccccc1)=C1CCCCC1 | 25% | 19% | 15* | 16 | 17% | -18
CC1CCCC(C)N1C(=O)COC(=O)c1c[nH]c2ccccc12 (stereo not given) | -3% | 19% | / | / | 8% | -16
COc1ccc(C(=O)NN=C(Cc2ccccc2)Cc2ccccc2)cc1OC | -11% | 11% | 0 | 11 | 4% | -18
Cc1ccc(Cl)cc1N1CCN(C(=O)C2CCN(c3nnc(-n4cccc4)s3)CC2)CC1 | ? | 13µM* | -1 | -1 | 13µM* | ?
Cc1cc(-c2ccccc2)nc2cc(C(=O)OC(C)C)nn12 | ? | -22% | -2 | / | ? | 4
CN(C)CC(=O)c1c[nH]c2ccccc12 | ? | 30% | -5 | -14 | -9% | 64
